Active and inactive are the calls of the source. Rule for the calls: active = hit-call score of the fitted dose curve at least 0.9, where 1 is the maximum; inactive = score below 0.9.
Experiment: ATG_TGFb_CIS: Attagene CIS-FACTORIAL HepG2 Assay for human Transforming Growth Factor (TGF) (AID 2282967)
Details: HepG2 Attagene CIS TGFb reporter, mRNA transcription; actives raise or lower the signal
Protocol: ATG_CIS is a cell-based, multiplexed-readout assay that uses HepG2, a human liver cell line, with measurements taken at 24 hours after chemical dosing in a 24-well plate.ATG_TGFb_CIS is one of 52 assay component(s) measured or calculated from the ATG_CIS assay. It is designed to make measurements of mRNA induction, a form of inducible reporter, as detected with fluorescence intensity signals by Reverse transcription polymerase chain reaction (RT-PCR) and Capillary electrophoresis technology.Data from the assay component ATG_TGFb_CIS was analyzed into 1 assay endpoint. This assay endpoint, ATG_TGFb_CIS, was analyzed with bidirectional fitting relative to DMSO as the negative control and baseline of activity. Using a type of inducible reporter, measures of mRNA for gain or loss-of-signal activity can be used to understand the reporter gene at the transcription factor-level as they relate to the gene TGFB1. Furthermore, this assay endpoint can be referred to as a primary readout, because this assay has produced multiple assay endpoints where this one serves a reporter gene function. To generalize the intended target to other relatable targets, this assay endpoint is annotated to the growth factor intended target family, where the subfamily is transforming growth factor beta.
Human liver HepG2 cells are transiently transfected with multiple reporter transcription units (MRTUs) in 6-well plates using FuGene 6 reagent (Roche; 3 ml FuGene/1 mg DNA). The MRTU constructs are regulated by a cis-regulating element (promoter). […] A major difference between the CIS and TRANS system is that in CIS activities of endogenous TFs are measured, whereas the TRANS assay evaluates changes in activities of exogenous, chimeric NR-Gal4 proteins. […] At the end of 24 hour incubation, total RNA was isolated using TriZol reagent (Invitrogen). The isolated RNA is then reverse-transcribed using oligo(dT) primer and Mo-MLV reverse transcriptase (Invitrogen) with DNAse I (Ambion) treatment for 30 min. The one-tenth of the produced cDNA was amplified by PCR using Taq DNA polymerase (Invitrogen) and two reporter sequence-specific primers. The PCR products were fluorescently labeled by primer extension with 6-arboxyfluorescein (6-FAM) 5'-labeled reporter sequence-specific primer (2 min at 95 C, 20 s at 68 C and 10 min at 72 C) and these products were digested with 5U of HpaI (New England Biolabs) for 2h at 37 C. The fragments were purified using Qiaquick PCR columns (Qiagen), analyzed on an ABI 3130xL genetic analyzer (Applied Biosystems) with peak positions identified by using a set of X-rhodamine (ROX)-labeled MapMarker1000 molecular weight standards (BioVentures). The raw capillary electrophoresis data was processed using Attagraph software (Attagene).

outcome, inactive:
CCN(CC)CCOC(=O)c1ccc(N)cc1, C=CC(=O)OCC(O)COc1ccccc1 (stereo not given), Cc1cccc(C)c1C, O=[N+]([O-])c1cc(C(F)(F)F)ccc1Cl, COC(C(=O)O)c1ccccc1 (stereo not given), CCCCCCCCCCCCCCCCCC(=O)OCC(CC)CCCC (stereo not given), COc1cccc(OC)c1, CCCCCOC(=O)CCC, CC[C@]12CCCN3CCc4c(n(c5ccccc45)[C@@](O)(C(=O)OC)C1)[C@@H]32, COc1ccc(Nc2ccccc2)c(C)c1, CCCCCCCCCCCCN, CCCCCCCCCC=O, O=C(O)c1cccc([N+](=O)[O-])c1, CC1=CCC(O)(C(C)C)CC1 (stereo not given), CC1COc2ccccc2N1C(=O)C(Cl)Cl (stereo not given), C=CC(C)(CCC=C(C)C)OC=O (stereo not given), CN(C)CCCN, CC(=O)Nc1ccccc1O, CC(C)=CCC/C(C)=C/COC=O, CCc1ccc(C=O)cc1, O=C1CCc2ccccc2O1, CC1CCC(C(C)CS)CC1S (stereo not given), CC(C)(C)NC(N)=O, CCCCCCCCCCCCCC(=O)O, N#Cc1ccc(CC(=NNC(=O)Nc2ccc(OC(F)(F)F)cc2)c2cccc(C(F)(F)F)c2)cc1, CN(C)CCOCCN(C)C, CC(C)(C)C(=O)c1ccccc1, CCCCCCCCCCCCN(CCCCCCCCCCCC)CCCCCCCCCCCC, C=CC(=O)OCCn1c(=O)n(CCOC(=O)C=C)c(=O)n(CCOC(=O)C=C)c1=O, CC(C)[C@@H]1CC[C@@H](C)CC1=O, CCCCO, CC(=O)[C@H]1CC[C@H]2[C@@H]3CC=C4C[C@@H](O)CC[C@]4(C)[C@H]3CC[C@]12C, CC(C)(CO)[N+](=O)[O-], Cc1ccc2n[nH]nc2c1, CO[Si](CCCn1c(=O)n(CCC[Si](OC)(OC)OC)c(=O)n(CCC[Si](OC)(OC)OC)c1=O)(OC)OC, CC(C)(N)CO, O=[N+]([O-])c1ccc(C=Cc2ccc([N+](=O)[O-])cc2S(=O)(=O)O)c(S(=O)(=O)O)c1, OCC(CO)(CO)COCC(CO)(CO)CO, CCCCCCOC(=O)CC, O=C(OCc1ccccc1)C(=O)OCc1ccccc1

From PubChem BioAssay (EPA / NIEHS)
